Records with an inconclusive call do not appear. Calls of active or inactive are those of the source. Calls come from the whole dose curve; as a rule, active = well fitted cell-killing curve with a large enough effect; inconclusive = small, poorly fitted or top-dose-only effect, or effect the other way; inactive = flat fitted curve, though single readings scatter.
How the values were obtained:
Assay in all cases: Primary qHTS to identify gynecologic anti-cancer compounds using libraries of approved drugs and bioactive compounds (AID 1345084); note: nearly all actives have a fitted effect of over 55% in size
C33A = details: Gynecologic cancer cell panel viability, ATPlite luminescence, 48 h; series mostly up to 57.5 µM
How it was run: (§1)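 In this quantitative HTS, cell killing is estimated from loss of ATP-dependent luciferase light. Cells see five compound concentrations over a 48 h exposure.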

CASKI = details: Gynecologic cancer cell panel viability, ATPlite luminescence, 48 h; series mostly up to 57.5 µM
How it was run: as §1

Es-2 = details: Gynecologic cancer cell panel viability, ATPlite luminescence, 48 h; series mostly up to 57.5 µM
How it was run: as §1

HeLa = details: Gynecologic cancer cell panel viability, ATPlite luminescence, 48 h; series mostly up to 57.5 µM
How it was run: as §1

Hek293T = details: Gynecologic cancer cell panel viability, ATPlite luminescence, 48 h, control line for the selectivity index; series mostly up to 57.5 µM
How it was run: as §1

JEG-3 = details: Gynecologic cancer cell panel viability, ATPlite luminescence, 48 h; series mostly up to 57.5 µM
How it was run: as §1

OV90 = details: Gynecologic cancer cell panel viability, ATPlite luminescence, 48 h; series mostly up to 57.5 µM
How it was run: as §1

PA-1 = details: Gynecologic cancer cell panel viability, ATPlite luminescence, 48 h; series mostly up to 57.5 µM
How it was run: as §1

SKOV3 = details: Gynecologic cancer cell panel viability, ATPlite luminescence, 48 h; series mostly up to 57.5 µM
How it was run: as §1

Tov-21-G = details: Gynecologic cancer cell panel viability, ATPlite luminescence, 48 h; series mostly up to 57.5 µM
How it was run: as §1

Tov112D = details: Gynecologic cancer cell panel viability, ATPlite luminescence, 48 h; series mostly up to 57.5 µM
How it was run: as §1
% is set by controls: 0 for no effect and ±100 for the full control effect.

C=C1CCC[C@]2(C)CC/C(=C(/CO)C(=O)OC)C[C@@H]12
inactive: Potency (C33A) | Potency (CASKI) | Potency (Es-2) | Potency (HeLa) | Potency (Hek293T) | Potency (JEG-3) | Potency (OV90) | Potency (PA-1) | Potency (SKOV3) | Potency (Tov-21-G) | Potency (Tov112D)

CC(C)(C)Oc1ccc(OCC2Cc3ccccc3CN2C(=O)c2cccc3ccccc23)cc1 (centres undefined)
inactive: Potency (C33A) | Potency (CASKI) | Potency (Es-2) | Potency (HeLa) | Potency (Hek293T) | Potency (JEG-3) | Potency (OV90) | Potency (PA-1) | Potency (Tov-21-G) | Potency (Tov112D)

COc1ccc(C(=O)Nc2c(Cl)cncc2Cl)cc1OC1CCCC1
inactive: Potency (C33A) | Potency (CASKI) | Potency (Es-2) | Potency (HeLa) | Potency (Hek293T) | Potency (JEG-3) | Potency (OV90) | Potency (PA-1) | Potency (SKOV3) | Potency (Tov-21-G) | Potency (Tov112D)

CC(=O)O[C@@H]1C[C@@]2(C)C(CC[C@]3(C)C2CC=C2C4CC(C)(C)CC[C@]4(C(=O)O)CC[C@]23C)C(C)(C)[C@H]1O (some centres undefined)
inactive: Potency (C33A) | Potency (CASKI) | Potency (Es-2) | Potency (HeLa) | Potency (Hek293T) | Potency (JEG-3) | Potency (OV90) | Potency (PA-1) | Potency (Tov-21-G) | Potency (Tov112D)

Cc1nc(Nc2ccc(F)cc2)nc(N2CCc3ccccc3C2C)c1C (centres undefined)
inactive: Potency (C33A) | Potency (CASKI) | Potency (Es-2) | Potency (HeLa) | Potency (Hek293T) | Potency (JEG-3) | Potency (OV90) | Potency (PA-1) | Potency (SKOV3) | Potency (Tov-21-G) | Potency (Tov112D)

COc1cc(O)cc(/C=C/c2cccc(O)c2)c1
inactive: Potency (C33A) | Potency (CASKI) | Potency (Es-2) | Potency (HeLa) | Potency (Hek293T) | Potency (JEG-3) | Potency (OV90) | Potency (PA-1) | Potency (Tov-21-G) | Potency (Tov112D)

CC1(C)CC[C@]23CO[C@@]4(CCC5[C@@]6(C)CC[C@H](O[C@@H]7OC[C@H](O[C@@H]8O[C@H](CO)[C@@H](O)[C@H](O)[C@H]8O[C@@H]8OC[C@@H](O)[C@H](O)[C@H]8O)[C@H](O)[C@H]7O)[C@@](C)(CO)C6CC[C@@]5(C)[C@]4(C)CC2=O)[C@@H]3C1 (some centres undefined)
inactive: activity change, negative = cytotoxicity (C33A) -27.4% [at 11.6 µM] | activity change, negative = cytotoxicity (CASKI) -3.31% [at 11.6 µM] | activity change, negative = cytotoxicity (Es-2) 9.11% [at 11.6 µM] | activity change, negative = cytotoxicity (HeLa) 16.9% [at 11.6 µM] | activity change, negative = cytotoxicity (Hek293T) 5.05% [at 11.6 µM] | activity change, negative = cytotoxicity (JEG-3) -8.75% [at 11.6 µM] | activity change, negative = cytotoxicity (OV90) -4.17% [at 11.6 µM] | activity change, negative = cytotoxicity (PA-1) 10.3% [at 11.6 µM] | activity change, negative = cytotoxicity (SKOV3) -7.83% [at 11.6 µM] | activity change, negative = cytotoxicity (Tov-21-G) -3.45% [at 11.6 µM] | activity change, negative = cytotoxicity (Tov112D) 1.26% [at 11.6 µM]

CCCC(=O)C1(c2ccccc2)CCN(C(=O)[C@@H](Cc2ccc(OC)cc2)NC(=O)[C@@H](N)Cc2cncn2C)CC1
inactive: Potency (C33A) | Potency (CASKI) | Potency (Es-2) | Potency (HeLa) | Potency (Hek293T) | Potency (JEG-3) | Potency (OV90) | Potency (PA-1) | Potency (SKOV3) | Potency (Tov-21-G) | Potency (Tov112D)

CC(=O)CC(=O)Nc1ccc(Cl)c(C(F)(F)F)c1
inactive: Potency (C33A) | Potency (CASKI) | Potency (Es-2) | Potency (HeLa) | Potency (Hek293T) | Potency (JEG-3) | Potency (OV90) | Potency (PA-1) | Potency (Tov-21-G) | Potency (Tov112D)

COc1cc2nc(C3CC3)nc(N3CCN(c4ccccc4OC)CC3)c2cc1OC
inactive: Potency (C33A) | Potency (CASKI) | Potency (Es-2) | Potency (HeLa) | Potency (Hek293T) | Potency (JEG-3) | Potency (OV90) | Potency (PA-1) | Potency (Tov-21-G) | Potency (Tov112D)

CC1OC(OC2C(O)COC(O[C@@H]3[C@@H](O)[C@@H](O)[C@H](OC4C(OC(=O)[C@]56CCC(C)(C)CC5C5=CCC7[C@@]8(C)C[C@H](O)[C@H](OC9OC(CO)C(O)C(O)C9O)[C@@](C)(CO)C8[C@H](O)C[C@@]7(C)[C@]5(C)CC6)OCC(O)C4O)O[C@H]3C)C2O)C(O)C(O)C1O (some centres undefined)
inactive: activity change, negative = cytotoxicity (C33A) -9.28% [at 6.55 µM] | activity change, negative = cytotoxicity (CASKI) 20% [at 6.55 µM] | activity change, negative = cytotoxicity (Es-2) -27.5% [at 6.55 µM] | activity change, negative = cytotoxicity (HeLa) -4.81% [at 6.55 µM] | activity change, negative = cytotoxicity (Hek293T) -17.3% [at 6.55 µM] | activity change, negative = cytotoxicity (JEG-3) -13.2% [at 6.55 µM] | activity change, negative = cytotoxicity (OV90) 13.1% [at 6.55 µM] | activity change, negative = cytotoxicity (PA-1) 0.113% [at 6.55 µM] | activity change, negative = cytotoxicity (SKOV3) -8.72% [at 6.55 µM] | activity change, negative = cytotoxicity (Tov-21-G) -21.3% [at 6.55 µM] | activity change, negative = cytotoxicity (Tov112D) -9.06% [at 6.55 µM]

CC(=O)O[C@@H]1C2=C(O)C(=O)[C@](C)(OC(C)=O)C(=O)C2=CO[C@@]12O[C@@H](C)CC[C@H]2OC(C)=O
inactive: Potency (C33A) | Potency (CASKI) | Potency (Es-2) | Potency (HeLa) | Potency (Hek293T) | Potency (JEG-3) | Potency (OV90) | Potency (PA-1) | Potency (SKOV3) | Potency (Tov-21-G) | Potency (Tov112D)

C=CC(C)(O)CC[C@@H]1[C@@]2(C)CCCC(C)(C)C2CC[C@@]1(C)O (some centres undefined)
inactive: Potency (C33A) | Potency (CASKI) | Potency (Es-2) | Potency (HeLa) | Potency (Hek293T) | Potency (JEG-3) | Potency (OV90) | Potency (PA-1) | Potency (Tov-21-G) | Potency (Tov112D)

COc1cc(-c2nc(N[C@H](CO)Cc3ccccc3)ccc2C(=O)NCCOc2ccccc2)cc(OC)c1OC
inactive: Potency (C33A) | Potency (CASKI) | Potency (Es-2) | Potency (HeLa) | Potency (Hek293T) | Potency (JEG-3) | Potency (OV90) | Potency (PA-1) | Potency (SKOV3) | Potency (Tov-21-G) | Potency (Tov112D)

COc1ccncc1C(=O)NC(=O)Nc1ccc(-c2ccccc2)c(C(F)(F)F)c1
inactive: Potency (C33A) | Potency (CASKI) | Potency (Es-2) | Potency (HeLa) | Potency (Hek293T) | Potency (JEG-3) | Potency (OV90) | Potency (PA-1) | Potency (SKOV3) | Potency (Tov-21-G) | Potency (Tov112D)

COc1ccc2c(c1)C(C(=O)N(Cc1ccc(N(C)C)cc1)c1ccc(C(C)C)cc1)CCC2 (centres undefined)
inactive: Potency (C33A) | Potency (CASKI) | Potency (Es-2) | Potency (HeLa) | Potency (Hek293T) | Potency (JEG-3) | Potency (OV90) | Potency (PA-1) | Potency (Tov-21-G) | Potency (Tov112D)
